From PubChem BioAssay (Tox21)
Where “and” joins values, the source holds several entries; their conditions need not be identical. Equal entries are not always repeated. Results filed as inconclusive are left out. Calls of active or inactive are those of the source. Unless noted, calls come from the whole dose curve; as a rule, active = well fitted curve in the direction sought with a large enough effect in the repeat runs; inconclusive = weak or mixed curves; inactive = no such curve, though single readings can be large; an effect the other way counts as inactive or inconclusive.

Experiments:
[1] = qHTS assay to identify small molecule antagonists of the estrogen related receptor (ERR) signaling pathway from Tox21 library - cell viability counter screen (AID 1224834); note: nearly all actives have a fitted effect of over 30% in size; note: potency is the fitted concentration of half-maximal effect
How it was run: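 Counter screen run in ERR cells (2,000 cells/well): cells pre-incubated 6 h, then treated with compounds for 17.5 h at 37 C. Fluorescence was read 30 min after CellTiter-Fluor addition.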

[2] = molecular target: Luciferin 4-monooxygenase (Photinus pyralis) (UniProt P08659); assay: qHTS assay to identify small molecule inhibitors of firefly luciferase (AID 1224835); note: nearly all actives have a fitted effect of over 25% in size; note: potency is the fitted concentration of half-maximal effect
How it was run: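 Quantitative HTS format; KM concentrations of both substrates. Purified P. pyralis FLuc activity quantified from luminescence images.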

[3] = qHTS assay to identify small molecule agonists of the constitutive androstane receptor (CAR) signaling pathway - cell viability counter screen (AID 1224836); note: nearly all actives have a fitted effect of over 45% in size; note: potency is the fitted concentration of half-maximal effect
How it was run: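 23 h treatment, 37 C, 5% CO2. Cell line: HepG2 stably expressing hCAR with a CYP2B6-2.2kb construct. Co-treatment: PK11195, 0.75 uM final. Read-out: CellTiter-Fluor fluorescence intensity.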

[4] = qHTS assay to identify small molecule antagonists of the constitutive androstane receptor (CAR) signaling pathway - cell viability counter screen (AID 1224837); note: nearly all actives have a fitted effect of over 45% in size; note: potency is the fitted concentration of half-maximal effect
How it was run: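 CITCO at 50 nM final was added alongside compounds (15 concentrations) to double-stable hCAR/CYP2B6-2.2kb HepG2 cells. Following 23 hr at 37 C, cell viability was quantified by CellTiter-Fluor fluorescence intensity.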

[5] = molecular target: Nuclear receptor subfamily 1 group I member 3 (Homo sapiens) (UniProt Q14994); assay: qHTS assay to identify small molecule antagonists of the constitutive androstane receptor (CAR) signaling pathway (AID 1224838); note: nearly all actives have a fitted effect of over 40% in size; note: potency is the fitted concentration of half-maximal effect
How it was run: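 Inhibition of CITCO-driven (50 nM final) CYP2B6 reporter expression is measured in HepG2 cells stably carrying hCAR. Fifteen compound concentrations are applied for 24 h at 37 C, followed by luciferase luminescence.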

[6] = molecular target: Nuclear receptor subfamily 1 group I member 3 (Homo sapiens) (UniProt Q14994); assay: qHTS assay to identify small molecule agonists of the constitutive androstane receptor (CAR) signaling pathway (AID 1224839); note: nearly all actives have a fitted effect of over 15% in size; note: potency is the fitted concentration of half-maximal effect
How it was run: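 Compounds tested at 15 concentrations on HepG2 cells stably harbouring hCAR and CYP2B6-2.2kb reporter constructs, co-treated with PK11195 (0.75 uM final), 24 h at 37 C; luminescent reporter signal quantified.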

[7] = qHTS assay to identify small molecule antagonists of the estrogen related receptor signaling pathway with the pleiotropic PPARgamma coactivator (PGC) from Tox21 10K library - cell viability counter screen (AID 1224840; active = well fitted cell-killing curve with a large enough effect in the repeat runs, not every such curve was filed as active; note: nearly all actives have a fitted effect of over 40% in size; note: potency is the fitted concentration of half-maximal effect)
How it was run: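 Readout: fluorescence intensity from CellTiter-Fluor after 30 min at 37 C/5% CO2. Preceded by 17.5 h treatment of PGC/ERR cells with DMSO-dissolved compounds, added 6 h post-seeding.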

[8] = qHTS assay to identify small molecule antagonists of the estrogen related receptor signaling pathway with the pleiotropic PPARgamma coactivator (PGC) from Tox21 10K library (AID 1224841; call rule not given here; note: actives are mostly falling curves and most rising ones were filed inactive; nearly all actives have a fitted effect of over 50% in size; note: potency is the fitted concentration of half-maximal effect)
How it was run: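 One-Glo luminescence, measured after half an hour at room temperature, quantified reporter output of PGC/ERR cells. These had been plated at 2,000 per well, incubated 6 h, dosed with compounds in DMSO, then kept 18 h at 37 C.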

[9] = qHTS assay to identify small molecule agonists of the estrogen related receptor signaling pathway with the pleiotropic PPARgamma coactivator (PGC) from Tox21 10K library (AID 1224842); note: nearly all actives have a fitted effect of over 15% in size
How it was run: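 PGC/ERR reporter cells (NTP line) were seeded 2,000 per well, rested 6 h at 37 C/5% CO2, then pin-dosed with compounds in DMSO for 18 h at 37 C; luciferase read by One-Glo luminescence after 30 min at room temperature.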

[10] = molecular target: Thyrotropin receptor (Homo sapiens) (UniProt P16473); assay: qHTS assay to identify small molecule agonists of the thyroid stimulating hormone receptor (TSHR) signaling pathway (AID 1224843; calls by dose curve; note: nearly all actives have a fitted effect of over 45% in size)
How it was run: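 Compounds are titrated over 15 concentrations, in triplicate, onto TSHR-HEK293 cells seeded at 800/well. Plates sit 30 min at room temperature before cAMP-d2 and anti-cAMP cryptate are added; signal is read after a further hour.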

Measured: Potency

Sequence of Luciferin 4-monooxygenase (Photinus pyralis) (P08659 whole entry, looked up): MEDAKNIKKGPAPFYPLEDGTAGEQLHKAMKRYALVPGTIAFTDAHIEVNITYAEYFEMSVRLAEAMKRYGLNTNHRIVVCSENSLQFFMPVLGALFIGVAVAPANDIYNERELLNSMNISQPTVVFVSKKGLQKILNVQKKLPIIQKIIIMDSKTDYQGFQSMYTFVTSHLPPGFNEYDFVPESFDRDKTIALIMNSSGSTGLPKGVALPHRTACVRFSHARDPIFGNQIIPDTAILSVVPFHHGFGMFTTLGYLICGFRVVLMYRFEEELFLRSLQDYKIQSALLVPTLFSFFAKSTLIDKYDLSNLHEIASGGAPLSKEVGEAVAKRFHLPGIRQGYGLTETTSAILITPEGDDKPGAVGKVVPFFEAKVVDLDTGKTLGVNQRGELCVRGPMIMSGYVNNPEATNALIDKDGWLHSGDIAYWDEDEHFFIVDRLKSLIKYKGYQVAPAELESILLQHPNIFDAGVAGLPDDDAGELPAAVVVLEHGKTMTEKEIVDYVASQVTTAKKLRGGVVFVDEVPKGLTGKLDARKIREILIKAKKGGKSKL
Sequence of Thyrotropin receptor (Homo sapiens) (P16473 whole entry, looked up): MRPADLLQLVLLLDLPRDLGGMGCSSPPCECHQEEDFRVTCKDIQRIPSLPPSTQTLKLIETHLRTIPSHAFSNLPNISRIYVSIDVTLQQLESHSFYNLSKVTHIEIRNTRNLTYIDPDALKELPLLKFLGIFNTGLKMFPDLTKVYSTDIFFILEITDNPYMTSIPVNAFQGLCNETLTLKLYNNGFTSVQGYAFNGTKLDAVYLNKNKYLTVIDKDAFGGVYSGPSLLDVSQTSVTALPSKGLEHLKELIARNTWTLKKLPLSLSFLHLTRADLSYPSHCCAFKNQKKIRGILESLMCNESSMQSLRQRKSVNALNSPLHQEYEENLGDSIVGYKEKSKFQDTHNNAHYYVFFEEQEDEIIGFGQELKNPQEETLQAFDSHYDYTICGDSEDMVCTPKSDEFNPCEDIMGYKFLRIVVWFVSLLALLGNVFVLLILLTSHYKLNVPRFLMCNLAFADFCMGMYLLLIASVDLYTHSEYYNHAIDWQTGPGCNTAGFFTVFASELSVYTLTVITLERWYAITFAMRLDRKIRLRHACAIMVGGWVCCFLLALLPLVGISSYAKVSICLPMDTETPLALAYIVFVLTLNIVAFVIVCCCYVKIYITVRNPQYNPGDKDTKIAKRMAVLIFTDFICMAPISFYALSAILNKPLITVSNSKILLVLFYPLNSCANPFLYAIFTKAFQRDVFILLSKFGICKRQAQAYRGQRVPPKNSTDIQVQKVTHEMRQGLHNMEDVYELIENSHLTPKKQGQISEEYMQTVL
Sequence of Nuclear receptor subfamily 1 group I member 3 (Homo sapiens) (Q14994 whole entry, looked up): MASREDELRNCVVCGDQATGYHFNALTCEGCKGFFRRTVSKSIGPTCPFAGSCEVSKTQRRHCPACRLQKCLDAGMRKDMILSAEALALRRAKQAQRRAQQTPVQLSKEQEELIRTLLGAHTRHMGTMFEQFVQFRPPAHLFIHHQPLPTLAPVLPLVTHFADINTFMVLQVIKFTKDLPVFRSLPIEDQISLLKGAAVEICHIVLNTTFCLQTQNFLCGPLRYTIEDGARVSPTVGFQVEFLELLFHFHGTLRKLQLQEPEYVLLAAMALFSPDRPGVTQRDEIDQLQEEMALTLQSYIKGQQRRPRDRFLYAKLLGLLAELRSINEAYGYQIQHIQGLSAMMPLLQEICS

Cc1ccc(C)c2ccccc12
not listed: [8] | [9] | [10]
inactive: all other assays above

CC(C)[C@@H](Nc1ccc(C(F)(F)F)cc1Cl)C(=O)OC(C#N)c1cccc(Oc2ccccc2)c1 (stereo not given in full)
inactive: [1] | [2] | [3] | [4] | [5] | [6]

COc1ccc2c3c1O[C@H]1[C@H](O)CC[C@H]4[C@@H](C2)N(C)CC[C@@]341
not listed: [8] | [9] | [10]
inactive: all other assays above

Nc1cc(Cl)ccc1Cl
inactive: all assays above

c1ccc2nc(N3CCNCC3)ccc2c1
inactive: [1] | [2] | [3] | [4] | [5] | [6]

CC(=O)[O][Pb]([c]1ccccc1)([c]1ccccc1)[c]1ccccc1
active: [1] 2.73 µM | [2] 22.4 µM | [3] 5.45 µM | [4] 7.7 µM | [5] 1.54 µM | [7] 3.06 µM | [8] 6.86 µM
inactive: [6] | [9]

C=CC(=O)[O][Sn]([CH2]CCC)([CH2]CCC)[CH2]CCC
inactive: [6] | [9]
active: [1] 3.06 µM | [2] 35.6 µM | [3] 1.22 µM | [4] 1.93 µM | [5] 0.486 µM | [7] 1.72 µM | [8] 13.7 µM

N#CC(C#N)=NNc1cccc(Cl)c1
active: [1] 9.69 µM | [2] 35.6 µM | [3] 6.11 µM | [4] 6.86 µM | [5] 2.43 µM | [7] 7.7 µM | [8] 0.969 µM
inactive: [6] | [9] | [10]

CN(C)C(=S)SSC(=S)N(C)C
active: [1] 339 nM and 433 nM and 473 nM | [2] 2.21 µM and 1.26 µM and 1.55 µM | [3] 339 nM and 486 nM and 531 nM | [4] 269 nM and 344 nM and 422 nM | [5] 191 nM and 386 nM and 473 nM | [7] 214 nM and 243 nM and 266 nM
inactive: [6]

CCNS(=O)(=O)C(F)(F)C(F)(F)C(F)(F)C(F)(F)C(F)(F)C(F)(F)C(F)(F)C(F)(F)F
not listed: [10]
inactive: all other assays above

CC(Cc1ccc(OCC(=O)O)cc1)NCC(O)c1csc(C(F)(F)F)n1 (stereo not given)
inactive: all assays above

O=C1C2(Cl)C3(Cl)C4(Cl)C(Cl)(Cl)C5(Cl)C3(Cl)C1(Cl)C5(Cl)C24Cl (stereo not given)
active: [1] 53.6 µM and 58.5 µM | [3] 60.1 µM | [4] 60.1 µM | [5] 23.9 µM and 52.2 µM | [7] 47.8 µM and 58.5 µM | [8] 53.6 µM
inactive: [2] | [6] | [9]

Clc1ccc(C2(Cn3cncn3)OCCO2)c(Cl)c1
inactive: all assays above

COc1nc(C)nc(NC(=O)NS(=O)(=O)c2ccccc2Cl)n1
inactive: all assays above

O=c1c2ccccc2c(=O)c2c1cc(Cl)c1[nH]c3c([nH]c12)c(Cl)cc1c(=O)c2ccccc2c(=O)c13
active: [2] 56.4 µM
not listed: [8]
inactive: all other assays above

Brc1ccc(Oc2ccc(Br)cc2Br)c(Br)c1
active: [2] 35.6 µM | [6] 54.5 µM
not listed: [9] | [10]
inactive: all other assays above

[Cl][Hg][c]1ccccc1
active: [1] 3.44 µM | [2] 6.33 µM | [3] 6.86 µM | [4] 4.33 µM | [5] 3.86 µM | [7] 2.43 µM
inactive: [6]

Cc1ccc([N+](=O)[O-])[c]2c1[O][Hg]2
inactive: [6]
active: [1] 5.31 µM | [2] 17.4 µM | [3] 9.44 µM | [4] 6.68 µM | [5] 9.44 µM | [7] 5.96 µM

Oc1ccc(Cl)c(Cl)c1
not listed: [10]
inactive: all other assays above

COC(=O)/C=C(\C)OP(=O)(OC)OC
not listed: [8]
inactive: all other assays above

c1csc(-c2ccc(-c3cccs3)s2)c1
inactive: [1] | [3] | [4] | [5] | [7]
active: [2] 2.52 µM | [6] 13.7 µM

Cc1ccn2nc(S(=O)(=O)Nc3c(F)cccc3F)nc2n1
inactive: all assays above
